In PubChem BioAssay (NCATS):
Inconclusive results are not listed. The source made the active and inactive calls. The call rests on the fitted dose curve; in most records, active means well fitted cell-killing curve with a large enough effect; inconclusive means small, poorly fitted or top-dose-only effect, or effect the other way; inactive means no such curve, though single readings can be large or run the other way.
Potency means the concentration at half of the fitted maximal effect.

Test: Viability qHTS for spleen associated tyrosine kinase inhibitor (SYKi) naive MV4-11 cells (AID 1963823); further: nearly all actives have a fitted effect of over 40% in size
Details: MV4-11 AML viability, CellTiter-Glo luminescence, 72 h; series mostly up to 45 µM; viability (% of control): at the top concentration
Procedure, shortened: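 CellTiter-Glo luminescence, 10 min room-temperature incubation, gave viability. Cells: naive MV4-11 (500/well), treated 72 hr at 37 C, 5% CO2.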
In the case of COc1ccc(/C=C/C(=O)O[C@@H]2[C@@H](OC(C)=O)[C@@H](OC(C)=O)[C@H](O[C@H]3[C@@H]4C=CO[C@@H](O[C@@H]5O[C@H](CO)[C@@H](O)[C@H](O)[C@H]5O)[C@@H]4[C@@]4(CO)O[C@@H]34)O[C@H]2C)cc1O, the “viability (% of control)” value is reported as 72.8% [at 17.3 µM] (inactive). With COc1ccc(C2(O)c3c(ccc4c3OC(C)(CCC=C(C)C)C=C4)NC(=O)C2OC)cc1 (stereo not drawn) the “viability (% of control)” value was 25.5% [at 17.3 µM] (inactive). For CCCCC1CCC(c2nc(-c3ccncc3)no2)CC1 (stereo not drawn), the “viability (% of control)” value was 56.8% (inactive). In the case of C=C(C)C(=O)O[C@H]1C[C@@](C)(O)C2(O)CCC(C)(/C=C3/OC(=O)C(COC)=C31)O2 (stereo partly drawn), the Potency is reported as 0.718 µM (active). For OC/C=C/C=C/[C@H]1Cc2cc(O)cc(O)c2O1, the “viability (% of control)” value was 79.6% (inactive). With CC12CC(O)C(O)C=C1c1cc(O)cc(O)c1C(=O)O2 (stereo not drawn) the “viability (% of control)” value was 60.5% (inactive). In the case of CC(O)CCc1ccc(O[C@@H]2O[C@H](CO)[C@@H](O)[C@H](O)[C@H]2O)cc1 (stereo partly drawn), the “viability (% of control)” value is reported as 110% (inactive). With CC(NC(=O)Cc1cc(F)cc(F)c1)C(=O)NC1C(=O)N(C)c2ccccc2-c2ccccc21 (stereo not drawn) the Potency was 5.17 µM (active). For COc1ccc(N2CCN(CCCNC(=O)Cn3c(=O)c4cccn4c4c(C)ccnc43)CC2)cc1, the “viability (% of control)” value was 54.7% (inactive). With COc1ccc(CNC(=O)c2sc3nc(C)cc(C)c3c2N)cc1 the “viability (% of control)” value was 74.2% (inactive). For CC1C2=CC(=O)OC2(O)CC2C1C(O)CC1C(C)(CO)CCCC21C (stereo not drawn), the “viability (% of control)” value was 61% (inactive). In the case of COc1cc(/C=C/CO)cc(OC)c1O[C@@H]1O[C@H](CO[C@@H]2O[C@H](CO)[C@@H](O)[C@H](O)[C@H]2O)[C@@H](O)[C@H](O)[C@H]1O, the “viability (% of control)” value is reported as 87.7% [at 17.3 µM] (inactive). With COc1c(F)cccc1C(=O)N1C[C@@H](C)CC[C@H]1CNc1ccc(Br)cn1 the Potency was 9.2 µM (active).
